For eight compounds, potency estimated from few doses results are on record in article PMC11062922 (Nature Chemical Biology, 2023).

Read-outs that look alike come from different tables or passages of the source.

Parameters in all cases: species or system human, MV4-11 + K-562 + COLO205 + SK-N-BE2 + OVCAR-8
One experiment deals with AKT2. The note with it: read-out: apparent Kd, compound concentrations: 100 nM and 1000 nM (sheet 'Samples'), n = 1.
In the next experiment the test system is CDK6. The note with it: read-out: apparent Kd, compound concentrations: 100 nM and 1000 nM (sheet 'Samples'), n = 1.
Another experiment relates to MAPKAPK2. The note with it: read-out: apparent Kd, compound concentrations: 100 nM and 1000 nM (sheet 'Samples'), n = 1.
For the next experiment, the system named is MAP2K3. The note with it: read-out: apparent Kd; compound concentrations: 100 nM and 1000 nM (sheet 'Samples'), CATDS: 0.58030400025916395; n = 1.
The next experiment concerns PIM2. The note with it: read-out: apparent Kd; compound concentrations: 100 nM and 1000 nM (sheet 'Samples'), CATDS: 0.52192336058926703; n = 1.
A further experiment concerns AKT3. The note with it: read-out: apparent Kd, compound concentrations: 100 nM and 1000 nM (sheet 'Samples'), n = 1.
In the next experiment the test system is MAPK10. The settings on record: read-out: apparent Kd; compound concentrations: 100 nM and 1000 nM (sheet 'Samples'), CATDS: 0.16061628875685399; n = 1.
The test system of a further experiment is MAPK14. The settings on record: read-out: apparent Kd; compound concentrations: 100 nM and 1000 nM (sheet 'Samples'), CATDS: 0.26404764630767302; n = 1.
For another experiment, the system named is MAPK9. The settings on record: read-out: apparent Kd; compound concentrations: 100 nM and 1000 nM (sheet 'Samples'), CATDS: 0.111534825966063; n = 1.
The next experiment has as its system NLK. The settings on record: read-out: apparent Kd; compound concentrations: 100 nM and 1000 nM (sheet 'Samples'), CATDS: 0.289538211789438; n = 1.
A further experiment relates to PRKCQ. The note with it: read-out: apparent Kd; compound concentrations: 100 nM and 1000 nM (sheet 'Samples'), CATDS: 0.10805556024324001; n = 1.
For a further experiment, the system named is PRKCZ. The note with it: read-out: apparent Kd; compound concentrations: 100 nM and 1000 nM (sheet 'Samples'), CATDS: 0.11125426430481999; n = 1.
The test system of a further experiment is FLT3. The settings on record: read-out: apparent Kd, compound concentrations: 100 nM and 1000 nM (sheet 'Samples'), n = 1.
A further experiment has as its system MYLK3. The note with it: read-out: apparent Kd, compound concentrations: 100 nM and 1000 nM (sheet 'Samples'), n = 1.
A further experiment relates to COX5A. The note with it: read-out: apparent Kd; compound concentrations: 100 nM and 1000 nM (sheet 'Samples'), CATDS: 0.36000634537809301; n = 1.
For a further experiment, the system named is CDK16. The note with it: read-out: apparent Kd; compound concentrations: 100 nM and 1000 nM (sheet 'Samples'), CATDS: 8.8636413805305694E-2; n = 1.
A further experiment has as its system CDK2. The settings on record: read-out: apparent Kd; compound concentrations: 100 nM and 1000 nM (sheet 'Samples'), CATDS: 0.14540297909740599; n = 1.
In a further experiment the test system is CDK5. The note with it: read-out: apparent Kd; compound concentrations: 100 nM and 1000 nM (sheet 'Samples'), CATDS: 0.117408744054376; n = 1.
The test system of the next experiment is CSNK2A1;CSNK2A3. The note with it: read-out: apparent Kd; compound concentrations: 100 nM and 1000 nM (sheet 'Samples'), CATDS: 0.11670425999811999; n = 1.
The subject of another experiment is CSNK2A2. The note with it: read-out: apparent Kd; compound concentrations: 100 nM and 1000 nM (sheet 'Samples'), CATDS: 0.126102528289014; n = 1.
For the next experiment, the system named is AP1G1. The note with it: read-out: apparent Kd; compound concentrations:100 nM and 1000 nM (sheet 'Samples'); n = 1.

`N#Cc1c(NC(=O)c2ccccc2F)sc2c1CCCC2` [GW572738X]: the potency estimated from few doses with AKT2 (CATDS: 0.30677432174967101) was 2340 nM; with CDK6 (CATDS: 0.31503634964043797), 2200 nM; in the experiment on MAPKAPK2 (CATDS: 0.38970586087063103), 1460 nM.
With `Nc1c(C(=O)c2ccc(C#CCN3CCOCC3)cc2)cnn1-c1ccc(F)cc1` [RO1153136-000], the potency estimated from few doses in the experiment with AKT2 (CATDS: 0.43921962783060797) is 2590 nM; in the experiment on MAP2K3, 1470 nM.
For the compound `Cc1ccc(C(=O)NC2CCCCC2)cc1-c1ccc(C(=O)NCC2CC2)cc1` [GW782907X], the potency estimated from few doses in the experiment with AKT2 (CATDS: 0.479844173242639) was 1850 nM; with PIM2, 1560 nM.
Turning to `O=c1c(Oc2ccc(F)cc2F)cc2cnc(NC3CCOCC3)nc2n1C1CC1` [RO4399247-000], the potency estimated from few doses in the experiment with AKT3 (CATDS: 0.120130462725208) is 1390 nM; with MAPK10, 690 nM; with MAPK14 it was 279 nM; in the experiment with MAPK9 it was 1740 nM; in the experiment on NLK it was 242 nM; in the experiment on PRKCQ, 1930 nM. For the same compound, in the experiment on PRKCZ, the potency estimated from few doses was 1750 nM.
As to `CS(=O)(=O)Nc1ccc(N/C=C2\C(=O)Nc3ccccc32)cc1` [GW278681X], the potency estimated from few doses in the experiment with AKT3 (CATDS: 0.228798391958558) was 1780 nM; in the experiment with FLT3 (CATDS: 0.41420685455441397), 358 nM; in the experiment on MYLK3 (CATDS: 0.45144948525054202), 306 nM.
Consider `FC(F)(F)c1cccc(-c2nn3ncccc3c2-c2ccnc(Nc3ccc4c(c3)OCCO4)n2)c1` [GW827102X], for which the potency estimated from few doses in the experiment on AKT3 (CATDS: 0.31242547502762402) was 2070 nM; in the experiment on COX5A, 1560 nM; with MAPKAPK2 (CATDS: 0.330960581513286), 1830 nM.
For the compound `NS(=O)(=O)c1ccc(Nc2cc(-c3ccc(O)c(F)c3)n[nH]2)cc1` [GW831091X], the potency estimated from few doses in the experiment on AKT3 (CATDS: 8.6052459279118296E-2) is 1690 nM; in the experiment with CDK16, 1550 nM; in the experiment with CDK2, 491 nM; in the experiment on CDK5 it was 759 nM; in the experiment with CDK6 (CATDS: 8.47728191524936E-2), 1770 nM; in the experiment with CSNK2A1;CSNK2A3, 770 nM. Besides, the potency estimated from few doses is 652 nM with CSNK2A2, 99.2 nM in the experiment with FLT3 (CATDS: 0.40008712572593402) and 1830 nM in the experiment on MYLK3 (CATDS: 8.3976923453049093E-2).
Take `COc1cccc(OC)c1C(=O)Nc1cccc(-c2nn3ccccc3c2-c2ccnc(Nc3cccc(F)c3)n2)c1` [GSK361065A]: the potency estimated from few doses with AP1G1 was 895 nM.
